DAX1 inh-1 – NR0B1 (DAX1) inhibition; P51843; HEK293 Gal4-DAX1 luciferase reporter, luminescence; inhibition, % at 6.75 µM; 0.99% of 340,000 active;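 active = inhibition above the mean over all tested compounds plus 3 SD, cut at about 4.2% in these data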;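 note: inhibition shows as a rise in luminescence from relieved DAX1 repression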
Target sequence (P51843 207-470 limits assumed): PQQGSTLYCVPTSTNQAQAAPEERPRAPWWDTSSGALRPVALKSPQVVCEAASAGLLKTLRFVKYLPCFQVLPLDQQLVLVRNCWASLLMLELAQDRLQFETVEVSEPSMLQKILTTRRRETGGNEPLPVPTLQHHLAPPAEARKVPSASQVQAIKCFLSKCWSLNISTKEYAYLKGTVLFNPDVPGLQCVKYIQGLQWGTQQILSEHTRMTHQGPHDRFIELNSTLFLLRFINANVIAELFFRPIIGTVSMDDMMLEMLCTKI
DAX1 inh-2 – blocks DAX1 repression of SF-1 activated StAR promoter; HEK293T StAR-luciferase reporter, SF-1/DAX-1 repression relief; inhibition, % at 6.8 µM; 1.1% of 370,000 active;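 active = inhibition above the mean over all tested compounds plus 3 SD, cut at about 3.6% in these data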;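 note: higher inhibition means more luminescence from relief of DAX-1 repression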
hgDAF-12 ag – activates the H. glycines DAF-12 receptor ligand-binding domain; 1.8% of 370,000 active; activation, % at 6.8 µM; HEK293 GAL4-hgDAF12 UAS-luciferase reporter, agonist luminescence; normalized to butyrate control;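 active = activation above a cutoff set at the mean of all screened compounds plus 3 SD, cut at about 10% in these data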
ssDAF-12 act – activators of S. stercoralis DAF-12 nuclear receptor; HEK293 ssDAF-12/GRIP1 lit1-tk-luc reporter, luminescence; % of 3 µM dafachronic acid response; activation, % at 6.8 µM; 1% of 370,000 active; AID 652126;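 active = activation above the mean over all tested compounds plus 3 SD, cut at about 0.9% in these data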
hcDAF12 agonist – H. contortus DAF-12 activation, primary screen; activation, % at 6.8 µM; 1.4% of 370,000 active; HEK293 hcDAF-12 lit1-tk-luc reporter, luminescence; 0% DMSO, 100% Δ7-dafachronic acid; AID 652067;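 active = activation above the mean of all tested compounds plus 3 SD, cut at about 5.5% in these data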
Hits are given with their value. Shown are actives, neighbours in structure and some others; about 4.1% of the full set was active somewhere.

Cc1ccc(-c2nn(-c3ccccc3)cc2/C=N/NC(=O)c2ccc(Br)o2)cc1 was read as DAX1 inh-1 inactive, DAX1 inh-2 inactive, hgDAF-12 ag inactive, ssDAF-12 act inactive and hcDAF12 agonist inactive.
For COc1ccc(-n2c(O)c(/C=N/NS(=O)(=O)c3ccc(C)c([N+](=O)[O-])c3)c3ccccc3c2=O)cc1OC the results were DAX1 inh-1 inactive, DAX1 inh-2 inactive, hgDAF-12 ag inactive, ssDAF-12 act inactive and hcDAF12 agonist inactive.
`Cc1ccc2oc(C(=O)Nc3nnc(C)s3)c(C)c2c1` gave DAX1 inh-1 inactive, DAX1 inh-2 inactive, hgDAF-12 ag inactive, ssDAF-12 act inactive and hcDAF12 agonist inactive.
COc1cccc(-c2noc(-c3ccoc3C)n2)c1 was read as DAX1 inh-1 inactive, DAX1 inh-2 inactive, hgDAF-12 ag 12, ssDAF-12 act inactive and hcDAF12 agonist inactive.
COc1cccc2sc3cc(NCCCN4CCOCC4)ccc3c(=O)c12 was read as DAX1 inh-1 inactive, DAX1 inh-2 inactive, hgDAF-12 ag inactive, ssDAF-12 act inactive and hcDAF12 agonist inactive.
Screening CCOC(=O)C1=C(COC(=O)[C@@H](NC(=O)c2cccc(C)c2)C(C)C)NC(=O)NC1C (some centres undefined) returned DAX1 inh-1 inactive, DAX1 inh-2 inactive, hgDAF-12 ag inactive, ssDAF-12 act inactive and hcDAF12 agonist inactive.
COc1ccc(S[C@]2(C(=O)NCc3ccccc3)CC(=O)N[C@@H]2c2ccc(OC)cc2)cc1 was read as DAX1 inh-2 inactive, hgDAF-12 ag inactive, ssDAF-12 act inactive and hcDAF12 agonist inactive.
Screening CCc1nnc(NC(=O)c2cccc(OC)c2)s1 returned DAX1 inh-1 inactive, DAX1 inh-2 3.9, hgDAF-12 ag inactive, ssDAF-12 act inactive and hcDAF12 agonist inactive.
For O=C(COC(=O)c1ccccc1Br)NCCN1C(=O)CSC1=O the results were DAX1 inh-1 inactive, DAX1 inh-2 inactive, hgDAF-12 ag inactive, ssDAF-12 act inactive and hcDAF12 agonist inactive.
Screening C=CCN1C(=O)c2ccc(C(=O)N3CCN(S(=O)(=O)c4ccc(C(C)C)cc4)CC3)cc2C1=O returned DAX1 inh-1 4.4, DAX1 inh-2 inactive, hgDAF-12 ag inactive, ssDAF-12 act inactive and hcDAF12 agonist inactive.
Screening O=C(NCCNCc1cccc(Cl)c1)c1ccco1 returned DAX1 inh-1 inactive, DAX1 inh-2 inactive, hgDAF-12 ag inactive, ssDAF-12 act 1.1 and hcDAF12 agonist inactive.
`COc1ccc(NC(=O)CS(=O)(=O)Cc2nc(-c3ccc(C)cc3)oc2C)cc1` gave DAX1 inh-1 inactive, DAX1 inh-2 inactive, hgDAF-12 ag inactive, ssDAF-12 act inactive and hcDAF12 agonist inactive.
For COc1ccc(Cn2ccc3ccc(-c4ccc5ccn(C(=O)c6cccc(OC)c6)c5c4)cc32)cc1 the results were DAX1 inh-2 inactive, hgDAF-12 ag inactive, ssDAF-12 act inactive and hcDAF12 agonist inactive.
Screening COc1ccccc1C=NN=Cc1ccccc1OC returned DAX1 inh-1 inactive, DAX1 inh-2 inactive, hgDAF-12 ag inactive, ssDAF-12 act 1.1 and hcDAF12 agonist inactive.
O=C(CCNC(=O)c1ccccc1Cl)Nc1ccc(Br)c(C(F)(F)F)c1 was read as DAX1 inh-1 inactive, DAX1 inh-2 inactive, hgDAF-12 ag inactive, ssDAF-12 act 19 and hcDAF12 agonist inactive.
For O=C(NCc1cccnc1)c1nn2cccnc2c1Cl the results were DAX1 inh-1 5.0, DAX1 inh-2 inactive, hgDAF-12 ag inactive, ssDAF-12 act inactive and hcDAF12 agonist inactive.
c1ccc(CNc2cncnc2)cc1 was read as DAX1 inh-1 inactive, DAX1 inh-2 inactive, hgDAF-12 ag inactive, ssDAF-12 act 1.1 and hcDAF12 agonist inactive.
For Cc1ccc(Oc2ccc(Cl)cc2NC(=O)c2ccc(F)cc2F)cc1 the results were DAX1 inh-1 6.0, DAX1 inh-2 inactive, hgDAF-12 ag inactive, ssDAF-12 act inactive and hcDAF12 agonist inactive.
Screening Cc1ccc(OCc2nnc(SCC(=O)Nc3ccc(S(N)(=O)=O)cc3)n2-c2ccc(Cl)cc2)cc1 returned DAX1 inh-2 inactive, hgDAF-12 ag inactive, ssDAF-12 act inactive and hcDAF12 agonist inactive.
Screening C=CCN(CC#Cc1ccc(OC)cc1)CC=C returned DAX1 inh-2 inactive, hgDAF-12 ag inactive, ssDAF-12 act inactive and hcDAF12 agonist inactive.
Screening CCN(C(=O)CSc1n[nH]c(N)n1)c1cccc2ccccc12 returned DAX1 inh-1 inactive, DAX1 inh-2 inactive, hgDAF-12 ag inactive, ssDAF-12 act inactive and hcDAF12 agonist inactive.
Screening O=C(NCCc1c[nH]c2ccccc12)c1c(Cl)nc2sccn12 returned DAX1 inh-1 inactive, DAX1 inh-2 inactive, hgDAF-12 ag inactive, ssDAF-12 act inactive and hcDAF12 agonist inactive.
`CCC(C(=O)NCCCN1CCN(C)CC1)n1nc(C)c2sc3ccccc3c2c1=O` (centres undefined) gave DAX1 inh-1 inactive, DAX1 inh-2 inactive, hgDAF-12 ag inactive, ssDAF-12 act inactive and hcDAF12 agonist inactive.
For CCN(CC)C(=O)[C@H]1C[C@@H]2[C@H](C[C@@H](c3ccccc3)[C@H]1C)N(c1ccc(F)cc1)C(=O)N2CCCOc1ccccc1 the results were DAX1 inh-2 inactive, hgDAF-12 ag inactive, ssDAF-12 act inactive and hcDAF12 agonist inactive.
CN1CCc2c(sc3c2c(=O)n(-c2ccccc2)c2n[nH]c(=S)n32)C1 was read as DAX1 inh-1 4.7, DAX1 inh-2 inactive, hgDAF-12 ag inactive, ssDAF-12 act inactive and hcDAF12 agonist inactive.
`CCOC(=O)CNC(=O)CSc1nnc(NC(=O)c2ccc(C)cc2)s1` gave DAX1 inh-1 inactive, DAX1 inh-2 inactive, hgDAF-12 ag 13, ssDAF-12 act inactive and hcDAF12 agonist 6.4.
`O=C(Nc1ccc(NC(=O)C2CC2)cc1)c1ccco1` gave DAX1 inh-1 inactive, DAX1 inh-2 inactive, hgDAF-12 ag 11, ssDAF-12 act inactive and hcDAF12 agonist inactive.
CSc1ccccc1NC(=O)CN(C)C(C)C(=O)NCc1ccc2c(c1)OCO2 (centres undefined) was read as DAX1 inh-1 inactive, DAX1 inh-2 inactive, hgDAF-12 ag inactive, ssDAF-12 act inactive and hcDAF12 agonist inactive.
`Cc1ccc(C(=O)N(CCN2CCCCC2)CC2CCCN(C3CCCC3)C2)s1` (centres undefined) gave DAX1 inh-1 inactive, DAX1 inh-2 4.4, hgDAF-12 ag inactive, ssDAF-12 act inactive and hcDAF12 agonist inactive.
`C[C@@H]1C=CCCO[C@]12C(=O)N(CC1CC1)c1ccccc12` gave DAX1 inh-2 inactive, hgDAF-12 ag inactive, ssDAF-12 act inactive and hcDAF12 agonist inactive.
`O=C(CCc1nc2ccccc2c(=O)[nH]1)N1CCN(c2ccc(F)cc2)CC1` gave DAX1 inh-1 inactive, DAX1 inh-2 inactive, hgDAF-12 ag inactive, ssDAF-12 act inactive and hcDAF12 agonist inactive.
Screening Cc1ccccc1OCCCC(=O)NCc1ccco1 returned DAX1 inh-1 4.4, DAX1 inh-2 inactive, hgDAF-12 ag inactive, ssDAF-12 act inactive and hcDAF12 agonist inactive.
